PubChem BioAssay AID624134 (Broad Institute, 2012)
Out of some 1,600 compounds screened, about 1,100 (69%) were called active. The set was probably picked from earlier hits. Only a sample is shown. Entries with a potency or affinity are not part of this list. Inconclusive results are not listed.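 Rule for the calls: active = signal drop with fitted half-maximal concentration no higher than twice the top valid tested concentration; inconclusive = flat curve with 30 to 70% signal loss, or poor fit; inactive = the rest, including signal rises and flat curves within 30%.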 Non-standard residues stand in square brackets, D forms with d. Residues, ends and D or L forms follow the SMILES beside them. *: point of attachment. Ac5c = NC1(C(=O)O)CCCC1; Cbz = O=C(OCc1ccccc1)*

Assay: HepG2 cell cytotoxicity, dose response, cytotoxicity control for Shn3 inhibitor project, CellTiter-Glo, cherry-picked (AID 624134)
Conditions: HepG2 viability, CellTiter-Glo ATP luminescence, 48 h; series mostly up to 35 µM

Compound	outcome
OCCNc1nc(Nc2ccc(Cl)cc2)nc(N2CCCC2)n1	inactive
CCCn1c(C)cc(C(=O)CN2C(=O)c3ccccc3S2(=O)=O)c1C	inactive
O=C1S/C(=C\c2ccc(N3CCOCC3)o2)C(=O)N1Cc1c(F)cccc1Cl	inactive
COc1c(C)cc(C(=O)C2CCCN(C(=O)c3cccc(-n4cccn4)c3)C2)cc1C (centres undefined)	inactive
Cc1nc2scc(C)n2c(=O)c1S(=O)(=O)Nc1ccc(N2CCOCC2)c(Cl)c1	inactive
O=C(CSc1nc2ncc(Cl)cc2[nH]1)N1CCOCC1	inactive
CC(C)(C)C(=O)Nc1ccc(NC(=O)c2ccco2)nc1	inactive
COc1ccc(S(=O)(=O)NCCC(=O)OCC(=O)NC2CC2)cc1	inactive
O=C(CSc1nnc(Nc2ccccc2)s1)NC1CCS(=O)(=O)C1 (centres undefined)	inactive
Cc1ccc(S(=O)(=O)N2CCCCC2)cc1NS(=O)(=O)c1ccccc1F	inactive
COc1cccc(C2CC(c3ccc(C)cc3)=NN2C(=O)c2ccccc2F)c1OC (centres undefined)	inactive
Cc1cc(C(=O)Cn2cnc3cc(F)ccc3c2=O)c(C)n1C1CC1	inactive
CCCc1nc([N+](=O)[O-])c(S(=O)(=O)c2ccccc2)n1CC(C)C	inactive
Cc1ccc(C(=O)Nc2ccc3c(c2)C(=O)N(CC2CCCO2)C3=O)cc1 (centres undefined)	inactive
COc1ccc([C@@]23Oc4cc(OC)cc(OC)c4[C@]2(O)[C@H](O)[C@H](C(=O)N(C)C)[C@H]3c2ccccc2)cc1	inactive
CCN(CC)C(=O)C1CCCN(c2ccc([N+](=O)[O-])cc2[N+](=O)[O-])C1 (centres undefined)	inactive
CCCCN1CC(COCc2ccccc2)Oc2cccc(Oc3ccc(C(C)C)cc3)c2S1(=O)=O (centres undefined)	inactive
COc1cccc(-c2nc(NC3CCCC3)c3ccccc3n2)c1O	inactive
O=C(N[C@@H]1C/C=C\C[C@@H](CC(=O)N(CCO)Cc2ccccc2)C(=O)NC[C@H](c2ccccc2)OC1=O)OCC1c2ccccc2-c2ccccc21	inactive
Cc1ccc(-c2nc3cccnc3o2)cc1NC(=O)COc1ccc(C(C)(C)C)cc1	inactive
CC(C)CCC(C(=O)O)C(C)CC(=O)NNC(=O)c1ccco1 (centres undefined)	inactive
CC(C)(C)N(Cc1ccccc1)C(=O)COC(=O)CCc1c[nH]c2ccccc12	inactive
CCCCCCN1C[C@H](n2cc(-c3ccc(F)cc3)nn2)[C@@H](O)C[C@@H]1c1ccc(Cl)cc1	inactive
CC(=O)N1c2ccc(S(=O)(=O)N3CCC(C(=O)N4CCN(c5cc(Cl)ccc5C)CC4)CC3)cc2CC1C (centres undefined)	inactive

Compound	outcome
CCN(c1ccccc1)S(=O)(=O)c1ccc(Cl)c(NC(=O)CN(C)Cc2cccc(F)c2)c1	inactive
Cc1cccc(C)c1NC(=O)CN(C)C(=O)c1cc(S(=O)(=O)N(C)C)ccc1N1CCCC1	inactive
Oc1c(C(c2cccs2)N2CCC3(CC2)OCCO3)sc2ncnn12 (centres undefined)	inactive
CCOC(=O)/C(=C\c1ccc([N+](=O)[O-])cc1)C(=O)c1cc(C(C)=O)c(Nc2ccccc2)s1	inactive
CCOC(=O)c1[nH]c(C)c(/C(O)=C2\C(=O)C(=O)N(CCCN3CCOCC3)C2c2cccs2)c1C (centres undefined)	inactive
CN1C(=O)c2cccc(NCCCCCCN3C(=O)c4ccccc4C3=O)c2C1=O	inactive
Cc1ccc(C)c(N2CCN(S(=O)(=O)c3ccc4[nH]c(=O)ccc4c3)CC2)c1	inactive
Nc1cc(=O)[nH]c(SCC(=O)Nc2cccc([N+](=O)[O-])c2)n1	inactive
CC1Cc2ccccc2N1Cc1cccc(S(=O)(=O)N(C)C)c1 (centres undefined)	inactive
Cc1cccc(-c2noc(CN(C(=O)C(c3ccccc3)c3ccccc3)C(C)C)n2)c1	inactive
CCCCNc1cccc2c1S(=O)(=O)N(CCCC)CC(COCc1ccccc1)O2 (centres undefined)	inactive
C=CCn1c(C)cc(C(=O)CN2C(=O)c3ccccc3S2(=O)=O)c1C	inactive
CC(NNC(=S)N1CCN(c2ccccn2)CC1)c1nccc2ccccc12 (centres undefined)	inactive
CCOC(=O)C1=C(C)N(CCCC(=O)O)C(=O)NC1c1ccc2ccccc2c1 (centres undefined)	inactive
CC1Cc2cc(S(=O)(=O)N3CCC(C(=O)N4CCN(c5ccccc5F)CC4)CC3)ccc2N1C(=O)C1CC1 (centres undefined)	inactive
CC(=O)N1c2ccc(S(=O)(=O)N3CCC(C(=O)N4CCN(c5ccccc5F)CC4)CC3)cc2CC1C (centres undefined)	inactive
CC(=O)Oc1ccc(OC(C)=O)c(SCCCCCCl)c1	inactive
CN1/C(=C\C(=O)CN2C(=O)NC3(CCCCCC3)C2=O)C(C)(C)c2ccccc21	inactive
Cc1ccc(N2C(=O)c3cccc4c([N+](=O)[O-])ccc(c34)C2=O)c2cccnc12	inactive
O=C(N[C@@H]1C/C=C\C[C@H](CC(=O)N(CCO)Cc2ccccc2)C(=O)NC[C@@H](c2ccccc2)OC1=O)OCC1c2ccccc2-c2ccccc21	inactive
CN(CC(=O)Nc1cc(S(=O)(=O)N2CCCC2)ccc1Cl)Cc1ccc2c(c1)OCO2	inactive
Cc1ccc(NC(=O)NCCCN2CCOCC2)cc1	inactive
CC12CC(O)C3c4ccc(O)cc4CCC3C1CCC2=O (centres undefined)	inactive
CCCCCOC(=O)c1[nH]c2c(c1C)C(=O)CC(c1ccco1)C2 (centres undefined)	inactive

Compound	outcome
CCOC(=O)CNC(=O)C1(NC(=O)CNC(=O)OCc2ccccc2)CCCC1 (Cbz-Gly-[Ac5c]-Gly-OEt)	inactive
CCC(C)[C@H]1CNC(=S)N1CCc1cc(C(F)(F)F)cc(C(F)(F)F)c1 (some centres undefined)	inactive
CC(C)N=C(N)N=C(N)Nc1ccc(Cl)cc1	inactive
Cc1cc(C)cc(C(=O)NCC(=O)OCC(=O)NCC(F)(F)F)c1	inactive
CSC1SCC2C(=O)N(C)C(C(C)C)C(=O)OCC(NC(=O)c3cnc4ccccc4n3)C(=O)NC(C)C(=O)N(C)C1C(=O)N(C)C(C(C)C)C(=O)OCC(NC(=O)c1cnc3ccccc3n1)C(=O)NC(C)C(=O)N2C (centres undefined)	inactive
O=C1ON=C(c2ccccc2)/C1=C/c1ccc(-c2ccccc2[N+](=O)[O-])o1	inactive
Cc1cc(C(=O)COC(=O)c2ccccc2O)c(C)n1Cc1cccs1	inactive
CC(Oc1ccc(F)cc1)C(=O)N(CCC1=CCCCC1)c1c(N)n(Cc2ccccc2)c(=O)[nH]c1=O (centres undefined)	inactive
COc1ccc2c(CC(=O)OCC(=O)N(C)c3c(N)n(Cc4ccccc4)c(=O)[nH]c3=O)coc2c1	inactive
Cn1cccc1Cc1nnc(SCC(=O)NCCc2ccccc2)n1-c1ccc(F)cc1	inactive
CCCOc1ccccc1C1CC(=O)Nc2cc3c(cc21)OCCO3 (centres undefined)	inactive
COc1cc(C#Cc2c(-c3cncn3C)n(C)c3ccc(-c4ccc(OC)nc4)cc23)cc(OC)c1	inactive
O=C(c1n[nH]c(=O)c2ccccc12)N1CCN(C2c3ccccc3-c3ccccc32)CC1	inactive
Cn1cc(CN(CCO)Cc2cccs2)c(-c2cccc(Cl)c2)n1	inactive
Cc1noc(C)c1COC(=O)[C@@H](NC(=O)c1ccccc1)C(C)C	inactive
COc1ccc(CN(C(=O)CSc2nnc(-c3ccc(F)cc3)o2)c2ccc(F)cc2)cc1	inactive
Fc1ccccc1N1CCN(Cc2nc(-c3ccccc3)no2)CC1	inactive
O=C(Nc1cc2c3c(c1)C1CCCC1CN3CC1CCCC21)c1ccc([N+](=O)[O-])cc1 (centres undefined)	inactive
CCCCC[C@H]1CN(Cc2ccc(OC)cc2)C(=O)[C@@H]1CC(=O)NCc1ccccc1	inactive
CSc1nnc(NC(=O)c2nc(S(=O)(=O)Cc3ccccc3F)ncc2Cl)s1	inactive
Cc1ccc(CS(=O)(=O)c2ncc(Cl)c(C(=O)Nc3nnc(C)s3)n2)cc1	inactive
CCn1c(=O)c(C(=O)Nc2nc3ccccc3[nH]2)c(O)c2ccccc21	inactive
CCOC(=O)Cn1c(S(=O)(=O)Cc2ccccc2Cl)nc(-c2ccccc2)c1-c1ccccc1	inactive
CCOC(=O)Cn1c(=O)c(-c2cc(Br)ccc2N)nc2ccccc21	inactive

Compound	outcome
CCOC(=O)c1cccc(NC2c3ccccc3C(=O)N2Cc2ccco2)c1 (centres undefined)	inactive
CCOC(=O)c1c(C)[nH]c(C)c1C(=O)CSc1nc2ccccc2c(=O)n1-c1ccc(CC)cc1	inactive
CSc1nnc(-c2ccco2)n1-c1ccccc1	inactive
CCC(C)c1ccc(S(=O)(=O)N2CCN(C(=O)c3ccc(Cl)c(S(=O)(=O)N4CCOCC4)c3)CC2)cc1 (centres undefined)	inactive
CCCCCCC#Cc1ccc2c(c1)COc1c3ccccc3nn1-2	inactive
O=C(O)C1(Nc2ccccc2Cl)CCCC1	inactive
Cc1ccn2cc(-c3ccc(O)c(O)c3)nc2c1	inactive
Cc1ccc(-c2cn3cc(C)ccc3n2)cc1	inactive
COC(=O)C12OCC34C(CC5C(C)=C(O)C(=O)CC5(C)C3C(O)C1O)OC(=O)C(OC(=O)C=C(C)C)C24 (centres undefined)	inactive
O=C(NCCCn1ccnc1)C(=O)NCC1OCCCN1S(=O)(=O)c1ccccc1 (centres undefined)	inactive
CC(C)c1c(O)c2c(n(-c3ccccc3)c1=O)CCCC2	inactive
Cc1ccc(NC(=O)c2cc3ccccc3oc2=O)cc1S(=O)(=O)N(C)C	inactive
O=C1CCc2cccc(O)c2N1	inactive
Cc1ccc(Cn2ccc(NC(=O)c3nn(C)cc3[N+](=O)[O-])n2)cc1	inactive
Cc1ccc(C(=O)Nc2cnc3ccccc3c2)cc1	inactive
COC(=O)c1ccccc1NC(=S)N(Cc1ccc2c(c1)OCO2)Cc1cc2cc(OC)ccc2[nH]c1=O	inactive
CC(C)c1nnc(NC(=O)c2nc(S(=O)(=O)Cc3ccc(F)cc3)ncc2Cl)s1	inactive
COCc1nn2c(N)c(C#N)cnc2c1-c1ccccc1	inactive
C=CCOc1nc2c(c(=O)n(C)c(=O)n2C)n1Cc1ccc(Cl)cc1	inactive
COc1ccc(CCNC(=O)CCC(=O)N2CCOc3ccc(Cl)cc32)cc1OC	inactive
CCOC(=O)N1CCN(CC(c2ccccc2)c2ccccc2)CC1	inactive
COc1ccccc1NC(=O)Cn1cc(C(=O)C2CC2)c2ccccc21	inactive
